# SMN2 splice up: enhancers of SMN2 splice variant expression | HEK293 SMN2-luciferase splicing reporter, luminescence, 30-36 h | Potency, µM (highest dose often 46.1 µM), without a hit: at the top dose activity change, positive = activation, actives largely listed as activators | hit rate 2.8% among 210,000; also: % of control where 0% means no effect; nearly all actives have a fitted effect of over 55% in size
#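 HEK293 cells carry an SMN2 minigene-luciferase reporter in which exon 7 inclusion puts luciferase in frame. Cells were seeded at 2000 cells/well, attached for 10-12 hours, then exposed to compounds for 30-36 hours at 37C before ONE-Glo luminescence.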
# Rab9 promoter act: activators of Rab9 promoter | Huh7 Rab9 promoter-luciferase reporter, luminescence, 24 h | Potency, µM (top dose mostly 9.22 µM), for inactives: at the top dose activation, negative = inhibition, usual class: activators | hit rate 2.8% among 320,000; also: % of control where 0% means no effect; nearly all actives have a fitted effect of over 60% in size
#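 Luciferase signal after 10 min detection reagent at ambient indicates Rab9 promoter upregulation; stably transfected Huh7 cells were treated 24 h with compound in DMSO at 37 °C, 5% CO2.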
# ELG1 repair inh: ELG1-dependent DNA repair inhibition | HEK293T ELG1-luciferase reporter, luminescence, 16 h; DNA damage induced by 5-fluorouridine | Potency, µM (top dose mostly 46.1 µM), inactives show at the top dose activity change, negative = inhibition, actives largely listed as inhibitors | hit rate 2.3% among 330,000 | AID 504467; also: % is scaled to controls: 0 for no effect and ±100 for the full control effect; nearly all actives have a fitted effect of over 55% in size
#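 Quantitative HTS, concentration-response format. 2,000 cells/well co-treated with 5-fluorouridine and compound, 16 hr in 5% CO2 at 37 °C; ONE-Glo luminescence read after 30 min.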
# ELG1 genotox: inducers of genotoxicity in HEK293T ELG1-luciferase cells; HEK293T ELG1-luciferase reporter, luminescence, 16 h; Potency, µM (series often up to 46 µM), inactives show at the top dose activity change, positive = activation, most hits filed as activators; hit rate 1.3% among 330,000; AID 504466; also: % of control where 0% means no effect; nearly all actives have a fitted effect of over 60% in size
#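 Cells (2,000/well) expressing the ELG1-luciferase fusion are dosed by pin tool and kept 16 hr at 37 °C, 5% CO2. Signal comes from ONE-Glo luciferase reagent after 30 min at room temperature.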
# NPC1 prom act: activators of NPC1 promoter. Huh7 NPC1 promoter luciferase reporter, 24 h. Potency, µM (doses to about 9.22 µM), for inactives: at the highest dose activation, most hits filed as activators. hit rate 2.4% among 320,000. AID 485313; also: % of control where 0% means no effect; nearly all actives have a fitted effect of over 60% in size
#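 Luminescence from an NPC1 promoter-driven luciferase reporter in stably transfected Huh7 cells was measured after 24 h compound treatment at 37 °C, followed by 10 min ambient incubation with luciferase detection reagent.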
# FLuc modulator: firefly luciferase modulation, counter-screen for miR-21 project. Potency, µM (highest dose often 57.5 µM), inactives show at the top dose activity change, negative = inhibition, hits mostly inhibitors. purified FLuc, Km substrates, luminescence inhibition. AID 588342. hit rate 6.9% among 360,000. P08659;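 also: plate controls were vehicle for no effect and reference inhibitor for full effect; nearly all actives have a fitted effect of over 55% in size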
# Target sequence (P08659 whole entry, looked up): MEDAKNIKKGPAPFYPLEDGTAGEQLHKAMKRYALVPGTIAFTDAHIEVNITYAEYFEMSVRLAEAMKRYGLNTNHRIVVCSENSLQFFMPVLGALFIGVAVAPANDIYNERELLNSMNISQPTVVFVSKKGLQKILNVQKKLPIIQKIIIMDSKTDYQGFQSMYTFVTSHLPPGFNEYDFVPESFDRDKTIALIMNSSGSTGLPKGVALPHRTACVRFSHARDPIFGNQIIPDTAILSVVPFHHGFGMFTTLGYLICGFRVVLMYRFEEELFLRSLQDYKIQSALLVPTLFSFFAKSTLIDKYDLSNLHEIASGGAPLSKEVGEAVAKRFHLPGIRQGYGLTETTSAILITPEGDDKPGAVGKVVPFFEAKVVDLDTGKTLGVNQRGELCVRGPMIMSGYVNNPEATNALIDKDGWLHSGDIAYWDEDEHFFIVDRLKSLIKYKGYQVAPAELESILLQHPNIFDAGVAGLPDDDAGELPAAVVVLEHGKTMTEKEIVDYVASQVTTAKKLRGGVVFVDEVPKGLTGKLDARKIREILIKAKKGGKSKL
#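 Purified P. pyralis luciferase (10nM final) with 10uM D-luciferin and 10uM ATP (Km levels) in 50mM Tris acetate pH 7.5, 10mM Mg acetate, 0.01% Tween-20, 0.05% BSA; qHTS 6-point titration, ~60 µM downward; luminescence read.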
# Active calls of the source: *; ? = inconclusive; · = no result given; [ ] = another dose, or the depositor's remark. Rows were chosen to be rich in hits. Some 9.2% of all compounds tested hit in one or more screens of this group. Calls follow the shape of the dose curve; as a rule, active = well fitted curve in the direction sought with a large enough effect; inconclusive = small, poorly fitted or top-dose-only effect, or another doubt; inactive = no such curve, though single readings can be large; an effect the other way counts as inactive or inconclusive. Potency is read from the fitted curve at half-maximal effect.
SMILES,SMN2 splice up,Rab9 promoter act,ELG1 repair inh,ELG1 genotox,NPC1 prom act,FLuc modulator
CC(C)(C)C1CCc2sc(-c3nnc(CCl)o3)cc2C1 (stereo not drawn),-24%,-1%,?,5%,-2%,24µM*
O=S(=O)(NCC(c1ccco1)S(=O)(=O)c1ccccc1)c1cc(F)ccc1F (stereo not drawn),·,·,·,·,·,1%
CCC(=O)c1ccc(CCCCCC(=O)O)s1,·,4%,?,12%,13%,9.5µM*
C(=C\c1nc(N2CCCCCC2)c2ccccc2n1)/c1ccccc1,·,7%,-3%,0%,-1%,8.5µM*
CN(C)c1ccc(/C=N/NC(=O)c2ccc3nc[nH]c3c2)cc1,·,18%,?,9%,3%,13µM*
COc1cc(-c2cc(C(=O)Nc3cc(S(=O)(=O)N4CCOCC4)ccc3O)c3ccccc3n2)cc(OC)c1OC,·,·,15µM*,-6%,·,·
CCC(=O)c1ccc(Oc2nc3c(c(=O)n(C)c(=O)n3C)n2CC)cc1,·,-3%,15µM*,-10%,-2%,5%
Cc1cc(C(C)(C)C)ccc1OCCCCN1CCCC1,-8%,-1%,12%,-2%,-1%,2%
CCc1ccc(/C=C(/C#N)c2nc(-c3ccc(C)cc3)cs2)cc1,7%,·,·,·,·,0%
O=C(CSc1nc(=O)[nH]c2c1CCCC2)Nc1ccc(Cl)c(Cl)c1,·,·,·,·,·,-17%
COC(=O)c1cnn(-c2ccc(C(=O)Nc3cc(OC)c(OC)c(OC)c3)cc2)c1N,·,·,·,·,·,-7%
COc1cc(OC)cc(C(=O)N[C@H](C(=O)OCC(=O)c2c[nH]c3ccccc23)C(C)C)c1,·,·,21µM*,-3%,·,·
COc1ccc(-c2nc3ccccc3s2)cc1NC(=O)c1ccccc1F,2%,·,·,·,·,0%
CN(C(=O)c1ccc2c(c1)OCO2)C1(C(=O)NC2CCCC2)CCCCC1,2%,-3%,-1%,-4%,2%,1%[2.3 µM]
CCn1c(SCC(=O)Nc2ccc(-c3nc4ccc(C)cc4s3)cc2)nnc1-c1ccccc1,0.56µM*,0.63µM*,?,?,?,?
COc1cc(OC)c(OC)cc1CNC(=O)c1ccc(COc2ccccc2)cc1,·,-5%,10µM*,-12%,0%,-12%
Cc1ccc(NC(=O)C2CC(O)CN2C(=O)OCc2ccccc2)c(C)c1 (stereo not drawn),·,-2%,-1%,-2%,1%,1%
CCOC(=O)c1sc2nc(CC(=O)OC)nc(NCc3ccc(F)cc3)c2c1C,-57%,-15%,?,-10%,-16%,-1%
Cc1c(C(=O)N2CCCC(C(F)(F)F)C2)oc2ccccc12 (stereo not drawn),·,3%,?,2%,0%,?
COc1ccccc1N1CCN(/N=C/c2ccc([N+](=O)[O-])cc2)CC1,·,4µM*,?,-5%,?,15µM*
CCOC(=O)c1ccc(CN(Cc2ccccc2C)S(=O)(=O)c2ccc(F)c(C)c2)cc1,·,·,·,·,·,-5%
O=C(O)/C=C/c1ccccc1Oc1ccc(Cl)cc1Cl,3%,-3%,6%,1%,0%,15µM*
CCc1ccc(S(=O)(=O)Nc2ccc(-c3ccc4nnc(C)n4n3)cc2)s1,·,-3%,?,23µM*,-4%,18%
Cc1ccc(C)c(Cn2c(SCC(=O)N(C)Cc3ccccc3)nc3ccccc32)c1,·,·,·,·,·,5%
O=C(Nc1ccccc1C(=O)NC(Cc1ccccc1)C(=O)O)c1ccco1 (stereo not drawn),·,4%,4%,1%,1%,-2%
SMILES,SMN2 splice up,Rab9 promoter act,ELG1 repair inh,ELG1 genotox,NPC1 prom act,FLuc modulator
COc1cccc(C(=O)Nc2cccc(NC(=O)c3ccccc3Cl)c2)c1,·,10%,-10%,-8%,-1%,15µM*
COc1ccc(C(=O)Nc2ccccc2C(=O)N2CCCCCC2)cc1,·,4%,18%,5%,?,0%
Cc1ccc(S(=O)(=O)c2nc(S(=O)(=O)c3ccc(C)cc3)c(NCCCOC(C)C)s2)cc1,2%,·,·,·,·,-6%
COc1ccc(C(=O)Nc2cc3c4c(c2)C(C)C(=O)N4CCC3)cc1 (stereo not drawn),·,20%,?,?,10%,12µM*
CCCCn1c(C)cc2c(c1=O)C1O[C@](c3ccc(OC)cc3)(Cc3cc(OC)c(OC)cc31)O2,·,3%[1.84 µM],·,·,-6%[1.84 µM],?
O=C1NN(c2ccc(Cl)cc2)C(=O)/C1=C\c1ccc(-c2cccc(C(=O)O)c2)o1,26%,14%,?,15%,7%,17µM*
CC1CCOC(c2coc3ccccc3c2=O)O1 (stereo not drawn),10µM*,?,?,?,?,13µM*
COc1ccc(CNc2ccc([N+](=O)[O-])cn2)cc1,·,4µM*,?,?,3.2µM*,11µM*
CCOC(=O)COC(=O)c1ccc(O)cc1,-1%,-4%,5%,9%,-2%,-16%
COc1ccc(NC(=O)CN2C(=O)COc3ccc(S(=O)(=O)NC4CCCC4)cc32)cc1OC,·,·,·,·,·,4%
Cc1ccc(S(=O)(=O)Oc2ccc(N3C(=O)C4C5CCC(C5)C4C3=O)cc2)cc1 (stereo not drawn),-48%,-8%,8.2µM*,-5%,-7%,1%
Clc1ccccc1OCc1nn2c(-c3ccncc3)nnc2s1,-12%,-2%,-17%,-3%,0%,1%
O=C(NCc1ccc2c(c1)OCO2)c1cc(-c2ccncc2)nc2ccccc12,·,1%,?,-6%,0%,?
Cc1nn(-c2ccccc2)c(/N=C/c2ccccc2O)c1-c1ccccc1,11µM*,2.8µM*,?,?,2.2µM*,-15%
COC(=O)c1ccc(C2C=C(c3ccc(Cl)cc3)Nc3nc4ccccc4n32)cc1 (stereo not drawn),·,·,·,·,·,6.7µM*
Cc1ccc(Nc2c(-c3ccc(N4CCOCC4)cc3)nc3ccc(C)cn23)cc1,6%,·,·,·,·,0%
O=C1NC2=C(C(=O)CCC2)C(c2cccc([N+](=O)[O-])c2)N1 (stereo not drawn),·,1%,-9%,0%,1%,-1%
Cc1nc2nc[nH]n2c(=O)c1CCOC(=O)c1c(F)cccc1F,7%,3%,-3%,2%,-2%,?
CCCC(=O)NC(c1ccco1)c1cc([N+](=O)[O-])c2cccnc2c1O (stereo not drawn),-79%,-4%,21µM*,-4%,0%,?
COCC(=O)Nc1ccc(OCc2ccccc2)cc1,13µM*,?,?,?,?,?
Cc1ccc2cc(NC(=O)Cc3ccccc3)ccc2n1,·,2µM*,?,?,1.4µM*,3.4µM*
O=S(=O)(O)c1cccc2c(N=Nc3ccc(O)c4ncccc34)cccc12,·,-2%,-11%,-3%,-2%,15µM*

# Screening data deposited in PubChem by National Center for Advancing Translational Sciences (NCATS).
